# Results: ChEMBL document CHEMBL3988442, “University of Dundee, Small-Polar-MMV Screening Library” (2021)
# Hit rate of the full screen: of about 66,000 compounds, about 960 (1.5%) showed an effect of 50% or more. For the sample, strong results were picked, then their nearest neighbours and some compounds at random.
# Tested on: Trypanosoma brucei
# Test: Trypanosoma brucei 72 hour study
# Assay type: functional, organism-based
# Set-up: scale not given: in the data most compounds retested in dose-response had high values
smiles,measurement,setting,value
Cc1noc(C)c1CN1CCc2ncnc(-c3ccccc3)c2CC1.O=C(O)C(F)(F)F,Percent Effect,"30.3 µM, […]",-55.88%
CCn1ncc2c1CCCC2NCc1cccc2c1OCCO2 (configuration not stated),Percent Effect,"30 µM, 30.03 µM",6.251%
CC(C)(C)n1ncc2c1CCCC2NCc1cccc2c1OCCO2 (configuration not stated),Percent Effect,10 µM,0.9444%
same,Percent Effect,"30.3 µM, […]",51.24%
CC(C)(C)n1ncc2c1CCCC2NCc1cccc2c1OCO2 (configuration not stated),Percent Effect,"30 µM, 30.03 µM",-18.28%
Cc1ccc(N2C[C@H](C)[C@]3(CCN(c4cccnc4)C3=O)C2)nn1.O=C(O)C(F)(F)F.O=C(O)C(F)(F)F,Percent Effect,"30.3 µM, […]",-32.51%
O=C(NC1CCCC1)[C@@H]1C[C@@H]2CCN(Cc3ccoc3)C[C@H]2O1.O=C(O)C(F)(F)F,Percent Effect,"30.3 µM, […]",-88.78%
Cc1nc(CN2CCO[C@@H]3CN(C(=O)CN(C)C)CC[C@@H]3C2)cs1,Percent Effect,"30 µM, 30.03 µM",8.371%
Cc1nc(CN2CCO[C@@H]3CN(C(=O)CC4CC4)CC[C@@H]3C2)cs1,Percent Effect,"30 µM, 30.03 µM",61.23%
Cc1nc(CN2CCO[C@@H]3CN(C(=O)CC4CC4)C[C@@H]3C2)cs1.O=C(O)C(F)(F)F,Percent Effect,"30 µM, 30.03 µM",48.86%
CCC(=O)N1CCC2(CC1)C(c1cccnc1)CC(=O)N2CCOC.O=C(O)C(F)(F)F (configuration not stated),Percent Effect,"30.3 µM, […]",-33.93%
CO[C@H]1CN(C(=O)c2cccnc2)[C@@H]2CCCO[C@H]12.O=C(O)C(F)(F)F,Percent Effect,"30.3 µM, […]",-49.74%
COc1cc(CNCC(C)O)cc(Cl)c1OCc1ccc(C)cc1.Cl (configuration not stated),Percent Effect,"30 µM, 30.03 µM",97.25%
COc1cccc(CNC(C)C)c1OCc1ccc(C)cc1.Cl,Percent Effect,"30 µM, 30.03 µM",-4.618%
CC(O)CNCc1ccc(OCc2ccc3c(c2)OCCO3)cc1.Cl (configuration not stated),Percent Effect,"30 µM, 30.03 µM",-67.49%
COc1ccc(C[C@H]2CNCC[C@H]2OC)cc1.O=C(O)C(F)(F)F,Percent Effect,"30.3 µM, […]",13.15%
Cc1n[nH]c2ncc(CNC3CCCN(c4ncccn4)C3)cc12.Cl (configuration not stated),Percent Effect,"30 µM, 30.03 µM",72.79%
Cc1n[nH]c2ncc(CNC3CCN(Cc4ccccn4)CC3)cc12.Cl,Percent Effect,"30 µM, 30.03 µM",-2.543%
Cl.c1cnc(N2CCCC(NCc3ccc(-n4ccnc4)cc3)C2)nc1 (configuration not stated),Percent Effect,"30.3 µM, […]",10.24%
CC(C)[C@@H]1CN(S(=O)(=O)c2cccc(C(=O)O)c2)C[C@H]1N(C)C,Percent Effect,"30 µM, 30.03 µM",98.32%
COc1cccc(S(=O)(=O)N2C[C@@H](N(C)C)[C@H](C(C)C)C2)c1,Percent Effect,"30 µM, 30.03 µM",-34.95%
CC(C)S(=O)(=O)N1CCC(Cc2cccc(C(=O)O)c2)C1 (configuration not stated),Percent Effect,"30 µM, 30.03 µM",-22.39%
COCCN1CC2(CCOCC2)c2cc(NC(=O)C3CC=CC3)ccc21.O=C(O)C(F)(F)F,Percent Effect,"30.3 µM, […]",4.18%
COc1cc(-c2cc(-c3ccn(C)c3)nc(N)c2C#N)cc(OC)c1O,Percent Effect,"30 µM, 30.03 µM",-22.54%
Cc1noc(C)c1-c1ccc(C2CCCN2C(=O)Cn2ccnc2)nc1 (configuration not stated),Percent Effect,"30.3 µM, […]",-4.122%
CN(C)C(=O)CN1CCCC(c2nccnc2-c2cccc(Cl)c2)C1 (configuration not stated),Percent Effect,"30.3 µM, […]",-2.355%
CN(C)C(=O)CN1CCC(c2cncc(-c3cccc(Cl)c3)n2)CC1,Percent Effect,"30.3 µM, […]",45.69%
CN(C)C(=O)CN1CCCC(c2cncc(-c3cccc(Cl)c3)n2)C1 (configuration not stated),Percent Effect,"30.3 µM, […]",53.32%
CO[C@H]1C[C@@H]2CN(C(=O)c3cccc4c3OCCO4)C[C@@H]2C1,Percent Effect,"30.3 µM, […]",-23.55%
O=C(C1CC1)N1CC[C@H](O)[C@@H]1Cc1ccccc1,Percent Effect,"30.3 µM, […]",-5.545%
CC(C)c1cc(N2CCC(N(C)C)C2)n2nccc2n1 (configuration not stated),Percent Effect,"30.3 µM, […]",4.814%
CC(C)c1cc(N2CCSCC2)n2nccc2n1,Percent Effect,"30.3 µM, […]",-15.7%
CC(C)c1cc(N2CCC(C(C)N3CCCC3)CC2)n2nccc2n1 (configuration not stated),Percent Effect,"30.3 µM, […]",88.53%
CC(C)c1cc(N2CCC[C@H](N)C2)n2nccc2n1,Percent Effect,"30.3 µM, […]",-37.71%
CC(C)c1cc(N2CC[C@H](F)C2)n2nccc2n1,Percent Effect,"30.3 µM, […]",99.84%
CC(C)c1cc(N2CCC(N)CC2)n2nccc2n1,Percent Effect,"30 µM, 30.03 µM",38.85%
COc1ccc(CN2CCc3sccc3C2C)cc1CN1CCOCC1.Cl (configuration not stated),Percent Effect,"30.3 µM, […]",-20.22%
COc1cc(C(=O)Nc2nc(C)no2)cc(Cl)c1OC,Percent Effect,10 µM,-54.4%
O=C(O)C(F)(F)F.O=C(O)C(F)(F)F.c1cc(CN2CCO[C@H]3[C@H](OCCN4CCCC4)CC[C@@H]32)co1,Percent Effect,"30.3 µM, […]",-5.554%
Clc1ccc(OCCc2cc(C3CCN(c4ncccn4)C3)n[nH]2)cc1 (configuration not stated),Percent Effect,"30.3 µM, […]",28.73%
Br.COc1ccc(OCCc2cc(C3CCN(CC(C)C)C3)n[nH]2)cc1 (configuration not stated),Percent Effect,"30.3 µM, […]",20.63%
CCCN1CCC(c2cc(CCOc3ccc(C(F)(F)F)cc3)[nH]n2)C1 (configuration not stated),Percent Effect,"30.3 µM, […]",85.59%
Cl.Cl.Cn1cc(C(=O)NCc2cncc3c2CCN(CC2CC2)C3)cn1,Percent Effect,"30.3 µM, […]",-27.13%
CN(Cc1ccncc1)C(CO)c1cccc(F)c1 (configuration not stated),Percent Effect,"30 µM, 30.03 µM",-28.86%
O=C(Nc1ccc2c(c1)C(=O)NC2)c1ccc(S(=O)(=O)C(F)(F)F)cc1,Percent Effect,"30.3 µM, […]",11.83%
Cc1[nH]c2ccccc2c1-c1ccnc(N[C@@H](C)CO)n1,Percent Effect,"30.3 µM, […]",24.23%
Cc1[nH]c2ccccc2c1-c1ccnc(N[C@H](CO)CC(C)C)n1,Percent Effect,"30.3 µM, […]",57.39%
